Measurements taken from the supplement of paper PMC8866396.
± gives the standard deviation of the averaged measurements.

Each compound was assayed on IL-6-GFP PC-9GR (assay: cell viability (CCK-8 OD) relative to DMSO control (fraction of control); higher = more viable cells). Conditions: compound concentration: 10 uM; treatment time: 48 h.
In short: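 In 96-well plates, 3000 cells/well of PC-9 or PC-9GR lung cancer cells with lentiviral IL-6-GFP overexpression received each compound of a purchased 510-compound library at a final 10 μM for 48 h. Viability, measured by CCK-8 absorbance, is each well's optical density relative to the vehicle control well. Data come from two independent replicates.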

Row | SMILES | cell viability
1 | CNC(=O)c1cc(Oc2ccc(NC(=O)Nc3ccc(Cl)c(C(F)(F)F)c3)c(F)c2)ccn1.O [Regorafenib Monohydrate] | 0.659 ± 0.32
2 | O=NN(CCCl)C(=O)NCCCl [Carmustine] | 1.21 ± 0.32
3 | O=C(O)C1CSCN1 (stereo not drawn) [Timonacic] | 1.19 ± 0.24
4 | CC/C(=C(\c1ccccc1)c1ccc(OCCN(C)C)cc1)c1ccccc1.O=C(O)CC(O)(CC(=O)O)C(=O)O [Tamoxifen] | 1.2165 ± 0.0005
5 | O=C(O)COC(=O)Cc1ccccc1Nc1c(Cl)cccc1Cl [Aceclofenac] | 1.29 ± 0.4
6 | CC(=O)c1c(C)c2cnc(Nc3ccc(N4CCNCC4)cn3)nc2n(C2CCCC2)c1=O.O=S(=O)(O)CCO | 0.918 ± 0.1
7 | CCC(C)C(=O)OC1CC(O)C=C2C=CC(C)C(CCC(O)CC(O)CC(=O)O)C21 (stereo not drawn) [Pravastatin] | 1.48 ± 0.39
8 | Cc1coc2c1C(=O)C(=O)c1c-2ccc2c1CCCC2(C)C [Tanshinone IIA] | 1.37 ± 0.095
9 | Cc1nc(Nc2ncc(C(=O)Nc3c(C)cccc3Cl)s2)cc(N2CCN(CCO)CC2)n1.Cl [Dasatinib hydrochloride] | 0.517 ± 0.025
10 | CC(C)=CCC/C(C)=C/CC/C(C)=C/CCC(=O)OC/C=C(\C)CCC=C(C)C [Gefarnate] | 0.851 ± 0.023
11 | COC1CC2CCC(C)C(O)(O2)C(=O)C(=O)N2CCCCC2C(=O)OC(C(C)CC2CCC(OCCO)C(OC)C2)CC(=O)C(C)/C=C(\C)C(O)C(OC)C(=O)C(C)CC(C)/C=C/C=C/C=C/1C (stereo not drawn) [Everolimus (RAD001)] | 0.985 ± 0.068
12 | CC1(C)C2CCC1(C)C(O)C2 (stereo not drawn) [Borneol] | 1.27 ± 0.36
13 | OCC1OC(c2ccc(F)c(Cc3cc4ccccc4s3)c2)C(O)C(O)C1O (stereo not drawn) [Ipragliflozin (ASP1941)] | 0.779 ± 0.068
14 | CCCCOc1ccc(CC(=O)NO)cc1 [Bufexamac] | 1.2 ± 0.39
15 | COC1OC2OC3(C)CCC4C(C)CCC(C1C)C24OO3 (stereo not drawn) [Artemether] | 1.29 ± 0.17
16 | Cc1ccc(C(C)C)cc1 [p-Cymene] | 0.822 ± 0.24
17 | CCOc1ccccc1OCCNC(C)Cc1ccc(OC)c(S(N)(=O)=O)c1 (stereo not drawn) [Tamsulosin] | 1.37 ± 0.042
18 | CC(=O)c1c(C)c2cnc(Nc3ccc(N4CCNCC4)cn3)nc2n(C2CCCC2)c1=O.Cl | 0.661 ± 0.17
19 | CCN(CC)Cc1cc(Nc2ccnc3cc(Cl)ccc23)ccc1O.Cl.Cl.O.O [Amodiaquine dihydrochloride dihydrate] | 1.05 ± 0.011
20 | CC(=O)Nc1ccc(OC(=O)c2ccccc2OC(C)=O)cc1 [Benorylate] | 1.54 ± 0.41
21 | CC1CC2C3CC(F)C4=CC(=O)C=CC4(C)C3(F)C(O)CC2(C)C1(OC(=O)c1ccco1)C(=O)SCF (stereo not drawn) [fluticasone furoate] | 0.711 ± 0.089
22 | Cc1ccc(-c2ncc(Cl)cc2-c2ccc(S(C)(=O)=O)cc2)cn1 [Etoricoxib] | 0.855 ± 0.092
23 | Nc1n[n+]([O-])c2ccccc2[n+]1[O-] [Tirapazamine] | 1.09 ± 0.25
24 | CCOc1cc2ncc(C#N)c(Nc3ccc(OCc4ccccn4)c(Cl)c3)c2cc1NC(=O)/C=C/CN(C)C [Neratinib (HKI-272)] | 0.795 ± 0.045
25 | CCOc1ccc(Cc2cc(C3OC(CO)C(O)C(O)C3O)ccc2Cl)cc1 (stereo not drawn) [Dapagliflozin] | 1.37 ± 0.23
26 | C/C=C1/C2C=C(C)CC1(N)c1ccc(=O)[nH]c1C2 (single isomer, unassigned; (-)) [(-)-Huperzine A (HupA)] | 1.17 ± 0.37
27 | CC(C)c1c(C(=O)Nc2ccccc2)c(-c2ccccc2)c(-c2ccc(F)cc2)n1CCC(O)CC(O)CC(=O)O (stereo not drawn) [atorvastatin] | 0.904 ± 0.21
28 | CCC1(O)CC2CN(CCc3c([nH]c4ccccc34)C(C(=O)OC)(c3cc4c(cc3OC)N(C)C3C(O)(C(=O)OC)C(OC(C)=O)C5(CC)C=CCN6CCC43C65)C2)C1.O=S(=O)(O)O (stereo not drawn) [Vinblastine sulfate] | 0.475 ± 0.069
